Over roughly 59,000 sequences, the read-out has its median near -0.00055; the lowest 2% begin near -2. Only a selection was taken, and the lowest values are over-represented in it overall.
Experiment: Identification of proteins required for the processing of the EWS-FLI1 nascent transcript;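 also: robust z of luciferase light less the median z of siRNAs with the same seed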
Conditions: TC32 Ewing sarcoma NR0B1-luc vs CMV-luc (EWS-FLI1 target promoter against control promoter), 48 h; screened at 20 nM (by protocol)
Outline: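 Readout: OneGlo luminescence, 48 h post-transfection, TC32-NR0B1-luc vs TC32-CMV-luc in parallel. siRNA 20 nM final, RNAiMax lipid, 600 cells/well; z-score-MAD transformed, then seed-adjusted.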

In order of rising seed-corrected z-score:
1. ACUGCUUUCCUUAAAAUCC against CCDC40  -3.74
2. UCAAUGAGAGUGCACAUCC against COPA  -3.73
3. UGAGUUUCUCGCACGUCUC against WNT4  -2.44
4. UCUGGUUCCAGGUUGCUUA against SFXN3  -2.37
5. AGAGUGUCAAGCAGCAUGG against EEF1A1P33  -2.33
6. UAUCUUUUCCCAGUUGGAC against MSRB3  -2.11
7. AAUGCUCCAAGACUGGAGG against PTCRA  -1.44
8. UUAACUGCAGGCUUAUACU against AKR1B1  -1.42
9. AAAGGGACGCUCAACCACC against HIST1H4K  -1.31
10. UAACUUAUCUAAACUACUC against SPAG9  -0.547
11. UGCGGAUCAAGUCUGAGAC against MSH5  -0.442
12. UGACUUGACUCCGAUCUGC against AP2A1  -0.384
13. UUUGUUCAUCACGAAAGUC against SDHAF3  -0.383
14. UACAUGGUAAUAACUUUUC against MARCKS  -0.217
15. UUCGUAGUGGAGUGAAUCC against DHH  -0.195
16. UGCUAUAUCUAGAUGUUCC against RMDN2  -0.178
17. UUCGUGGUCUUGCAGAAGC against LY6D  -0.178
18. UUUCGGUUCCUUGAAACCA against DBNL  -0.0899
19. AAAACUAUUGGUUUCUUCC against GCOM1  -0.0313
20. UAUGAUUUAAUCACCUCCU against LOC653513  0.00911
21. UCUGUUUCUCGCGCACUCG against COX7A1  0.0308
22. UCUACUAUCAUUGUCCCUU against TAL1  0.0482
23. UUGUUAACCAAGACAACGC against SNAPIN  0.13
24. GAUAGUUGUAGGGUGUGGC against NDUFA3P3  0.165
25. UUUGAUUCUACUUCAAAAC against CBX3P2  0.167
26. UCUUUGUUCCAUCAUGACC against NDUFAF7  0.211
27. UUCUUACACCUGACGAAGC against WNT5B  0.217
28. UACGAUUCUUGAGUGGAAG against BACH1  0.239
29. UAUUAUUGUCUGGAACAUC against C12orf57  0.301
30. UGACGUACAGCAUUGACAG against PHLPP2  0.366
31. UCAUUUCGCACAGCUUCCU against RARG  0.369
32. UCUGGUACUGUGAAGGGUC against TSPYL5  0.606
33. AGUAGAAAGACCAUGCUUG against TUBB2A  0.712
34. AUAUCAAUUGUUAUCUUGC against ANKRD30A  0.895
35. UGAGGCUCCAGUUUCAGGC against SLC3A2  1.53
36. UAAGUCCCAAUUCACUCUC against FAM134B  2.19

Reference: PubChem BioAssay AID1159506 (National Center for Advancing Translational Sciences (NCATS), 2015)
